Consider eight compounds from PubChem BioAssay (EPA / NIEHS).

A short description of test [1]: Tanguay_ZF_120hpf_MORT_legacy: (Legacy) Oregon State University Tanguay Lab 120 Hour Post-fertilization zebrafish Assay for Mortality (AID 2283633).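 For AC50: fitted as increase in binary mortality versus DMSO negative control.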 The essentials:
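Dechorionated Tropical 5D wild-type zebrafish embryos, one per well from 6 hpf, were statically exposed at 28C in the dark until 120 hpf (0.64% DMSO final). Mortality was scored as present/absent by brightfield microscopy, fitted positively versus DMSO.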

Test [2] can be described thus: Tanguay_ZF_120hpf_YSE_legacy: (Legacy) Oregon State University Tanguay Lab 120 Hour Post-fertilization zebrafish Assay for Yolk Sac Edema (AID 2283634).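 For AC50: actives raise the incidence of yolk sac edema above the DMSO baseline.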 The essentials: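 Tropical 5D wild-type embryos, dechorionated with pronase at 4 hpf, were exposed singly from 6 hpf to 120 hpf under static, sealed, dark conditions at 28C with 0.64% DMSO final. Yolk sac edema was scored present/absent by brightfield microscopy.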

Test [3] is described as follows: Tanguay_ZF_120hpf_AXIS_legacy: (Legacy) Oregon State University Tanguay Lab 120 Hour Post-fertilization zebrafish Assay for Body Axis Malformation (AID 2283635).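 For AC50: potency for an increased fraction of larvae scored with body axis malformation.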 The essentials: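 Tropical 5D wild-type zebrafish embryos, dechorionated with pronase at 4 hpf, were placed singly in wells at 6 hpf and exposed statically to test chemical (0.64% DMSO final) at 28C until 120 hpf, then scored by brightfield for body axis defects.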

A short description of test [4]: Tanguay_ZF_120hpf_EYE_legacy: (Legacy) Oregon State University Tanguay Lab 120 Hour Post-fertilization zebrafish Assay for Eye Malformation (AID 2283636).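 Note: binary presence or absence of eye malformation scored by brightfield in 120 hpf larvae.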 The essentials:
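Static waterborne exposure of dechorionated zebrafish embryos (strain Tropical 5D), 6 to 120 hpf, sealed plates at 28C, 0.64% DMSO vehicle. Eye malformation is scored as a binary endpoint, with gain of signal analysed relative to DMSO.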

A short description of test [5]: Tanguay_ZF_120hpf_SNOU_legacy: (Legacy) Oregon State University Tanguay Lab 120 Hour Post-fertilization zebrafish Assay for Snout Malformation (AID 2283637). The essentials:
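Dechorionated zebrafish, individually housed from 6 hpf in covered, sealed wells at 28C with 0.64% DMSO vehicle, were examined at 120 hpf for snout malformation. Responses were binary and analysed positive-direction relative to DMSO.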

Test [6] is described as follows: Tanguay_ZF_120hpf_JAW_legacy: (Legacy) Oregon State University Tanguay Lab 120 Hour Post-fertilization zebrafish Assay for Jaw Malformation (AID 2283638).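 For AC50: active means more embryos with jaw malformation than DMSO controls.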 The essentials: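 Tropical 5D wild-type embryos, dechorionated with pronase at 4 hpf, were placed singly per well at 6 hpf and statically exposed at 28C until 120 hpf (0.64% DMSO final). Jaw malformation scored as present/absent by brightfield microscopy at 120 hpf, analyzed relative to DMSO.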

Test [7] in a line: Tanguay_ZF_120hpf_OTIC_legacy: (Legacy) Oregon State University Tanguay Lab 120 Hour Post-fertilization zebrafish Assay for Otic Vesicle Malformation (AID 2283639). The essentials: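 Statically exposed wild-type 5D zebrafish embryos, kept sealed and dark at 28C through 120 hours post fertilization, were examined by brightfield microscopy for otic vesicle defects. Responses were recorded as present or absent and analysed relative to DMSO.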

Test [8] in a line: Tanguay_ZF_120hpf_PE_legacy: (Legacy) Oregon State University Tanguay Lab 120 Hour Post-fertilization zebrafish Assay for Pericardial Edema (AID 2283640).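 For AC50: potency for increased incidence of pericardial edema versus DMSO baseline.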 The essentials: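 Tropical 5D wild-type zebrafish embryos were exposed statically to 120 hpf at 28C, sealed and foil-covered, in 0.64% DMSO final. Pericardial edema was scored present/absent by brightfield microscopy; dead embryos were not scored.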

Test [9] is described as follows: Tanguay_ZF_120hpf_BRAI_legacy: (Legacy) Oregon State University Tanguay Lab 120 Hour Post-fertilization zebrafish Assay for Brain Malformation (AID 2283641). The essentials: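 Tropical 5D wild-type zebrafish embryos were exposed statically in sealed, foil-covered plates at 28C until 120 hpf, with 0.64% (vol/vol) final DMSO. Brain malformation was scored present/absent by brightfield microscopy, relative to DMSO baseline.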

A short description of test [10]: Tanguay_ZF_120hpf_PFIN_legacy: (Legacy) Oregon State University Tanguay Lab 120 Hour Post-fertilization zebrafish Assay for Pectoral Fin Malformation (AID 2283648).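 Note: each larva judged yes or no for fin defect by brightfield with dead larvae skipped.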 The essentials: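 Scoring of pectoral fin malformation was binary, made at 120 hpf on larvae exposed statically from 6 hpf after enzymatic chorion removal. Activity was fitted upward relative to DMSO controls at 0.64% (vol/vol).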

Test [11] can be described thus: Tanguay_ZF_120hpf_PIG_legacy: (Legacy) Oregon State University Tanguay Lab 120 Hour Post-fertilization zebrafish Assay for Pigmentation Malformation (AID 2283650). The essentials: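 Endpoint is incidence of abnormal pigmentation at 120 hpf in dechorionated 5D zebrafish exposed singly from 6 hpf at 28C, DMSO vehicle at 0.64%. Embryos dying by 24 or 120 hpf are excluded from scoring.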

Test [12] can be described thus: Tanguay_ZF_120hpf_CIRC_legacy: (Legacy) Oregon State University Tanguay Lab 120 Hour Post-fertilization zebrafish Assay for Circulatory Malformation (AID 2283651). The essentials:
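Embryos are dechorionated at 4 hpf, plated one per well at 6 hpf, then held under static exposure at 28C until 120 hpf. Malformations are recorded as binary calls; mortality excludes other endpoints.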

Read-out in test [13]: kallikrein-3 (KLK3), KLK3 (gene 354)
In words: LTEA_HepaRG_KLK3: Life Technologies and Expression Analysis (LTEA) Assay for kallikrein-3 (KLK3) using HepaRG (AID 2283652; active = hit-call score of the fitted dose curve at least 0.9, where 1 is the maximum; inactive = score below 0.9). The settings on record: mRNA level, 48 h; actives raise or lower the signal. The essentials:
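KLK3 transcript levels were measured by TaqMan qRT-PCR with normalisation to three housekeeping genes. HepaRG cultures received chemicals for 48 h at up to 100 uM (half-log, 8 points, 0.5% DMSO vehicle), fitted in both directions against DMSO.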

Read-out in test [14]: solute carrier (SLC22A6), SLC22A6 (gene 9356)
In words: LTEA_HepaRG_SLC22A6: Life Technologies and Expression Analysis (LTEA) Assay for solute carrier (SLC22A6) using HepaRG (AID 2283653; active = hit-call score of the fitted dose curve at least 0.9, where 1 is the maximum; inactive = score below 0.9). The settings on record: mRNA level, 48 h; actives raise or lower the signal. The essentials: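 Differentiated human HepaRG cells were exposed for 48 h in serum-free induction medium to eight concentrations (top 100 uM, half-log steps, 0.5% DMSO), in duplicate. SLC22A6 mRNA was quantified by qRT-PCR, normalised to ACTB, GAPDH and POLR2A, and fitted bidirectionally against DMSO.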

Test [15] is described as follows: Tanguay_ZF_120hpf_SWIM_legacy: (Legacy) Oregon State University Tanguay Lab 120 Hour Post-fertilization zebrafish Assay for Swim Bladder Malformation (AID 2283654).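 Note: swim bladder malformation in each larva scored yes or no under brightfield.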 The essentials: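 Static waterborne exposure of single dechorionated Tropical 5D zebrafish embryos, 6–120 hpf, 28C, 0.64% DMSO final. Read-out: swim bladder malformation, present/absent, relative to DMSO negative control; trimethyltin chloride 5uM served as positive control.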

Read-out in test [16]: solute carrier (SLC10A1), SLC10A1 (gene 6554)
In words: LTEA_HepaRG_SLC10A1: Life Technologies and Expression Analysis (LTEA) Assay for solute carrier (SLC10A1) using HepaRG (AID 2283657; active = hit-call score of the fitted dose curve at least 0.9, where 1 is the maximum; inactive = score below 0.9). The conditions noted are these: mRNA level, 48 h; actives raise or lower the signal. The essentials: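 Cryopreserved HepaRG cells are thawed, plated and cultured 48 h; medium is then switched to serum-free induction medium and chemicals added (8 points, max 100 uM, 0.5% DMSO). After 48 h, RNA is isolated and SLC10A1 quantified by qRT-PCR.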

A short description of test [17]: Tanguay_ZF_120hpf_SOMI_legacy: (Legacy) Oregon State University Tanguay Lab 120 Hour Post-fertilization zebrafish Assay for Somite Malformation (AID 2283647). The essentials:
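Tropical 5D wild-type zebrafish embryos, dechorionated with pronase at 4 hpf, were placed singly at 6 hpf and statically exposed until 120 hpf at 28C in 0.64% DMSO. Somite malformation was scored present/absent by brightfield microscopy versus DMSO.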

Test [18] in a line: Tanguay_ZF_120hpf_CFIN_legacy: (Legacy) Oregon State University Tanguay Lab 120 Hour Post-fertilization zebrafish Assay for Caudal Fin Malformation (AID 2283649). The essentials: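 Tropical 5D wild-type embryos, dechorionated with pronase at 4 hpf, were placed singly in wells at 6 hpf and statically exposed to compound at 28C until 120 hpf (0.64% DMSO). Caudal fin malformation was scored present/absent by brightfield microscopy.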

Test [19] in a line: Tanguay_ZF_120hpf_TRUN_legacy: (Legacy) Oregon State University Tanguay Lab 120 Hour Post-fertilization zebrafish Assay for Truncated Body (AID 2283655). The essentials:
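Tropical 5D wild-type embryos, dechorionated with pronase at 4 hpf, were placed singly in wells at 6 hpf and statically exposed at 28C until 120 hpf, final DMSO 0.64%. Truncated body was scored present/absent by brightfield microscopy.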

Test [20] can be described thus: Tanguay_ZF_120hpf_NC_legacy: (Legacy) Oregon State University Tanguay Lab 120 Hour Post-fertilization zebrafish Assay for Notochord and Tail Malformation (AID 2283656). The essentials:
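Binary scoring of notochord distortion by brightfield microscopy; embryos dying were not scored. Wild-type Tropical 5D embryos, chorion removed, exposed singly and statically from 6 to 120 hpf, 28C, sealed, 0.64% DMSO.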

Inconclusive results are not listed. Calls of active or inactive are those of the source. Rule for the calls, unless noted: active = hit-call score of the fitted dose curve at least 0.9, where 1 is the maximum; inconclusive = response in the unintended direction; inactive = score below 0.9.

As to `ClC1=C(Cl)C2(Cl)C3C(Cl)C=CC3C1(Cl)C2(Cl)Cl` (stereo unspecified), the outcome in test [1], in [2], in test [3], in test [4], in [5] and in test [6] was inactive. For the same compound, the result in test [7], in test [8], in test [9], in [10], in test [11] and in test [12] was inactive. The call in test [13], in test [14], in test [15] and in test [16] was inactive.

Turning to `C1=Cc2cccc3cccc1c23`, the call in [1], in test [2], in test [3], in test [4], in test [5] and in test [6] was inactive. Further, the result in test [7], in [9], in test [17], in test [10], in test [18] and in test [11] was inactive. Besides, the compound was called inactive in test [12], in test [13], in test [14], in [15], in test [19] and in [20]. Further, the outcome in test [16] was inactive.

As for `CCC[CH2][Sn]([Cl])([CH2]CCC)[CH2]CCC`, in test [1], the AC50 (commonly the concentration at which the activity in the assay is half-maximal) was 0.282 µM (active). In addition, the outcome in test [2], in [3], in [4], in [5], in test [6] and in test [7] was inactive. For the same compound, the compound was called inactive in test [8], in test [9], in test [17], in test [10], in test [18] and in test [11]. The compound was classed as inactive in test [12], in test [15], in test [19] and in test [20].

For the compound `Cc1cccc(N)c1N`, the result in test [1], in [4], in [5], in test [6], in [7] and in [9] was inactive. Further, the outcome in [17], in test [10], in test [18], in test [11], in test [12] and in test [15] was inactive. Moreover, the call in test [19] and in [20] was inactive. Further, the concentration at half-maximal activity (AC50) was 10.6 µM (active) in [2], 27.8 µM (active) in test [3] and 54 µM (active) in [8].

For `[Cl-].[Cl-].[Hg+2]`, the AC50 in [1] is 2.7 µM (active); in test [2], 4.25 µM (active); in test [3] it was 3.84 µM (active); in test [4] it was 1.05 µM (active); in [5], 3.82 µM (active); in [6], 3.12 µM (active). Also, the concentration at half-maximal activity (AC50) in test [7] is 3.86 µM (active); in [9], 1.22 µM (active); in test [17] it was 3.87 µM (active); in test [10], 3.5 µM (active); in test [18], 1.08 µM (active); in test [11] it was 1.05 µM (active). The figures for the AC50 in [12], in test [15] and in test [19] were 3.58 µM (active), 1.02 µM (active) and 3.83 µM (active), respectively.

`CC(C)COC(=O)c1ccccc1C(=O)OCC(C)C`: the result in test [1], in test [2], in [3], in test [7], in test [9] and in test [18] was inactive. Also, the outcome in test [11], in test [12], in test [13], in test [14], in [15] and in [19] was inactive. Also, the compound was called inactive in test [20] and in [16]. The AC50 in [4] is 30.5 µM (active); in test [5] it was 44.1 µM (active); in test [6], 29.7 µM (active); in test [17], 50.6 µM (active); in test [10], 45.5 µM (active).

Consider `Clc1ccccc1Cl`, for which the result in test [1], in [2], in test [3], in test [4], in test [5] and in test [6] was inactive. The call in test [7], in [9], in [17], in test [10], in test [18] and in [11] was inactive. For the same compound, the call in test [12], in test [15], in test [19] and in [20] was inactive.

As for `Nc1ccc([N+](=O)[O-])cc1`, the outcome in test [1], in test [2], in [3], in test [4], in test [5] and in test [6] was inactive. Further, the result in [7], in test [8], in test [9], in test [17], in test [10] and in test [18] was inactive. The call in [11], in [12], in test [15], in test [19] and in test [20] was inactive.
